{"source": "PubChem BioAssay AID2057", "about": "(The Scripps Research Institute Molecular Screening Center, 2009)", "note": "About 2,100 (0.66%) of roughly 320,000 compounds were called active. For the sample, actives were picked, then their nearest neighbours and some compounds at random. Values without a mark were called inactive.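 How the source made its calls: active means inhibition above the mean inhibition of all tested compounds plus 3 SD, set per campaign (cut at about 40% in these data); inactive means the rest.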", "data": [{"target": "Induced myeloid leukemia cell differentiation protein Mcl-1 (Homo sapiens) (UniProt Q07820)", "sequence (Q07820 whole entry, looked up)": "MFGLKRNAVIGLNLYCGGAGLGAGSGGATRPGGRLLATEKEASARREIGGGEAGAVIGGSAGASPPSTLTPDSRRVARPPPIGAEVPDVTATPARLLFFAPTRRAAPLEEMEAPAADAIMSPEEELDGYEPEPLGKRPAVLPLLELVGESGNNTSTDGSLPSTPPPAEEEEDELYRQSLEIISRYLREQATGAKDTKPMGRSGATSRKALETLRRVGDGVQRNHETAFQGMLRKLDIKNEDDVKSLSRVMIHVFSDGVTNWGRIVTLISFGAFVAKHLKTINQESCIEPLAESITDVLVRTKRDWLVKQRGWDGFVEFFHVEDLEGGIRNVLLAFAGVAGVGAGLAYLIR", "assay": "inhibitors of MCL1 binding to BIM-BH3, primary screen, biochemical, fluorescence polarization (AID 2057);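 further: 0% = DMSO wells and 100% = unlabeled Bim-BH3 peptide control; higher means more loss of mP so more displacement of Bim peptide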", "conditions": "GST-MCL1 / FITC-Bim-BH3 fluorescence polarization; at 10.9 µM; stronger effect = higher value", "values": [{"smiles": "COCCn1c(N)c(NCc2ccccc2)c(=O)[nH]c1=O", "inhibition": "73.5% (active)"}, {"smiles": "CCCc1nc2c(c(=O)c3ccccc3n2C)c(=O)n1C1CCCCCC1", "inhibition": "-7.58%"}, {"smiles": "O=C(COC(=O)c1cccc(Br)c1)Nc1cccc2c1C(=O)c1ccccc1C2=O", "inhibition": "-1.24%"}, {"smiles": "CC(=O)Nc1ccc(S(=O)(=O)N2CCC(C(=O)NC3CC3)CC2)cc1", "inhibition": "-6.89%"}, {"smiles": "O=C(OCC1OC(Oc2ccc(O)cc2)C(O)C(O)C1O)c1ccccc1", "note": "(stereo not drawn)", "inhibition": "-1.58%"}, {"smiles": "Nc1ccc(C(=O)OCC(=O)NC2CCCc3ccccc32)cc1[N+](=O)[O-]", "note": "(stereo not drawn)", "inhibition": "-14.1%"}, {"smiles": "CCSc1nc2sc3c(c2c(=O)[nH]1)CC(C)(C)OC3", "inhibition": "7.1%"}, {"smiles": "CCCC1NC(=O)NC(C)=C1C(=O)OCC", "note": "(stereo not drawn)", "inhibition": "-0.76%"}, {"smiles": "Cc1[nH]c2ccccc2c1CCN(Cc1cccs1)C(=S)NC(C)(C)C", "inhibition": "7.74%"}, {"smiles": "COc1ccc(C2/C=C\\CN(S(=O)(=O)c3cccs3)CC(=O)N2Cc2ccc(F)cc2)cc1", "note": "(stereo not drawn)", "inhibition": "3.81%"}, {"smiles": "COc1cc2c(cc1OC)C(=O)NCC(C)(C)O2", "inhibition": "5.06%"}, {"smiles": "C[N+](C)(CCCCCC[N+](C)(C)CCCN1C(=O)c2cccc3cccc(c23)C1=O)CCCN1C(=O)c2cccc3cccc(c23)C1=O", "inhibition": "-10.5%"}, {"smiles": "COc1ccc(CCNC(=O)CSCc2ccc(Br)cc2)cc1OC", "inhibition": "13.2%"}, {"smiles": "Cc1cc(C)cc(OCC(=O)Nc2ccc(N3CCOCC3)cc2N2CCOCC2)c1", "inhibition": "1.14%"}, {"smiles": "Cc1nnc(NC(=O)/C=C/c2ccco2)s1", "inhibition": "53.5% (active)"}, {"smiles": "CCOC(=O)c1c(N)sc(C(C)=O)c1C", "inhibition": "12.2%"}, {"smiles": "Cc1cccc(-c2c(NC(=O)c3ccco3)oc3ccc(Cl)cc3c2=O)c1", "inhibition": "-4.25%"}, {"smiles": "Cc1cc(C)nc(-n2ncc3c2CC(c2ccc(C(C)C)cc2)CC3=O)n1", "note": "(stereo not drawn)", "inhibition": "2.19%"}, {"smiles": "CC(C)c1ccc2oc(=O)cc(CN3CCN(Cc4ccccc4)CC3)c2c1", "inhibition": "-0.09%"}, {"smiles": "CCOc1ccc(NC(=O)COc2ccc(C(=O)NC3CCCc4ccccc43)cc2OC)cc1", "note": "(stereo not drawn)", "inhibition": "-23.3%"}, {"smiles": "CCOC(=O)c1c(NC(=O)/C=C/c2ccco2)sc(C)c1C", "inhibition": "-7.18%"}, {"smiles": "CC(C)COC(=O)C1C2C=CC3(CN(C(C)c4ccc(Br)cc4)C(=O)C13)O2", "note": "(stereo not drawn)", "inhibition": "-1.26%"}, {"smiles": "COc1cc2c(cc1OC)C(C)N(S(=O)(=O)c1cnc(Cl)c(Cl)c1)CC2", "note": "(stereo not drawn)", "inhibition": "0.66%"}, {"smiles": "Cc1cc(C)n2nc(C(=O)N(C)C(c3ccccc3)c3ccccc3)nc2n1", "inhibition": "-7.96%"}, {"smiles": "COc1ccc(/C=N/NC(=O)c2ccncc2)cc1CN1CCCc2ccccc21", "inhibition": "9.1%"}, {"smiles": "COc1ccc(C2C3=C(CCCC3=O)N(CC(=O)O)C3=C2C(=O)CCC3)cc1", "inhibition": "8.95%"}, {"smiles": "NS(=O)(=O)c1ccc(N=Nc2c(O)[nH]c3ccc(Br)cc23)cc1", "inhibition": "44.2% (active)"}, {"smiles": "NC1=NC2(CCCCC2)N(c2ccc(F)cc2F)C(N)=N1", "inhibition": "10.2%"}, {"smiles": "CC(=O)Nc1ccc(S(=O)(=O)NC2Cc3ccccc3C2)cc1", "inhibition": "1.26%"}, {"smiles": "CCCCn1c(N)c(N(CC(C)C)C(=O)c2ccc(-n3c(C)ccc3C)cc2)c(=O)[nH]c1=O", "inhibition": "-0.69%"}, {"smiles": "Cc1cccn2c(=O)c3cc(C(=O)NCC4CCCO4)c(=N)n(Cc4ccc(F)cc4)c3nc12", "note": "(stereo not drawn)", "inhibition": "-4.4%"}, {"smiles": "CCOC(=O)C(Cc1ccccc1)NC(=O)CCC(=O)c1ccc(OC)cc1", "note": "(stereo not drawn)", "inhibition": "4.46%"}, {"smiles": "CC/C(C)=N/Nc1nc2sc3c(c2c(=O)[nH]1)CC(C)(C)OC3", "inhibition": "85% (active)"}, {"smiles": "Cn1cnnc1SCc1nnc(-c2ccccc2Br)o1", "inhibition": "5.99%"}, {"smiles": "O=C(CSc1ncccn1)N1CCCC1", "inhibition": "9.67%"}, {"smiles": "CCCn1c(O)c(CN2CCCC(C)C2)c(C)c(C#N)c1=O", "note": "(stereo not drawn)", "inhibition": "57.2% (active)"}, {"smiles": "CCc1nnc(SCc2cccc(F)c2)nc1CC", "inhibition": "0.71%"}, {"smiles": "Cc1cc2oc3ccc(NCCC4CCCN4C)cc3c(=O)c2cc1C", "note": "(stereo not drawn)", "inhibition": "41.8% (active)"}, {"smiles": "Cc1c(Nc2cc(N3CCCC(C)C3)c3nonc3c2[N+](=O)[O-])c(=O)n(-c2ccccc2)n1C", "note": "(stereo not drawn)", "inhibition": "-0.42%"}, {"smiles": "COC(=O)C1=C(C)Nc2ncnn2C1c1ccco1", "note": "(stereo not drawn)", "inhibition": "9.97%"}, {"smiles": "CCOc1ccc(C2C3=C(CCCC3=O)N(CC(=O)O)C3=C2C(=O)CCC3)cc1", "inhibition": "17.6%"}, {"smiles": "CS(=O)(=O)Nc1ccccc1N=C(c1ccccc1)c1ccccc1", "inhibition": "-1.05%"}, {"smiles": "COc1ccc(-c2nc(CS(=O)CC(=O)NCc3ccccn3)c(C)o2)cc1", "note": "(stereo not drawn)", "inhibition": "111% (active)"}, {"smiles": "O=C(CC1N=C2c3ccccc3N=C(SCc3ccccc3Cl)N2C1=O)NCc1ccco1", "note": "(stereo not drawn)", "inhibition": "19.4%"}, {"smiles": "COCCn1c(N)c(N(Cc2ccccc2)C(=O)C2CCCCC2)c(=O)[nH]c1=O", "inhibition": "0.45%"}, {"smiles": "O=C(NN1C(=O)C2C(C1=O)C1C=CC2C12CC2)c1ccccc1Cl", "note": "(stereo not drawn)", "inhibition": "1.2%"}, {"smiles": "CN(C(=O)COC(=O)CNC(=O)C12CC3CC(CC(C3)C1)C2)c1ccccc1", "inhibition": "-5.29%"}, {"smiles": "Cc1cccc(C)c1Nc1c(-c2ccccc2O)nc2ncccn12", "inhibition": "0.37%"}, {"smiles": "COC(=O)CCCC1=CC2=CC(=O)C(C)(OC(=O)c3cccs3)C(=O)C2=CN1CC1CC1", "note": "(stereo not drawn)", "inhibition": "17.1%"}, {"smiles": "CC12CCC(C(=O)N(c3cccc(Cl)c3)C1=O)C2(C)C", "note": "(stereo not drawn)", "inhibition": "4.99%"}, {"smiles": "CCOc1ccc(NC(=O)CCCCCN2C(=O)[C@@H]3Cc4ccccc4CN3C2=O)cc1", "inhibition": "6.32%"}, {"smiles": "O=C1c2ccccc2-c2ncnc3c(N4CCOCC4)cc(N4CCOCC4)c1c23", "inhibition": "48.8% (active)"}, {"smiles": "C=C1c2c(Cl)ccc(O)c2C(O)=C2C(=O)[C@]3(O)C(O)=C(C(N)=O)C(=O)[C@@H](N(C)C)[C@@H]3[C@@H](O)C12", "note": "(stereo partly drawn)", "inhibition": "87.2% (active)"}, {"smiles": "O=C(c1ccc(OC2CCN(C(=O)c3cccnc3)CC2)cc1)N1CCCCCC1", "inhibition": "1.48%"}, {"smiles": "COc1ccc(O)c(/C=N/N=C/c2cccc([N+](=O)[O-])c2)c1", "inhibition": "3.97%"}, {"smiles": "CC(C)(C)OC(=O)NCCCC1=CC2=CC(=O)C(C)(OC(=O)c3ccco3)C(=O)C2=CO1", "note": "(stereo not drawn)", "inhibition": "81.6% (active)"}, {"smiles": "C=CCOc1cccc(C2C(C(=O)c3ccc(C)o3)=C(O)C(=O)N2c2nnc(C)s2)c1", "note": "(stereo not drawn)", "inhibition": "81.2% (active)"}, {"smiles": "N#CC1=C(N)C(C#N)(C#N)[C@H](c2ccsc2)[C@H]2COCC=C12", "inhibition": "32.7%"}, {"smiles": "O=C1c2ccccc2C(=O)c2c1cccc2N1CCN(Cc2ccccc2)CC1", "inhibition": "7.86%"}, {"smiles": "Oc1ccc(-c2onc3ccc(Cl)cc23)cc1", "inhibition": "-2.01%"}, {"smiles": "C=C(C)CSc1nnc(-c2ccc(C)cc2)n1N", "inhibition": "-0.24%"}, {"smiles": "O=C(CNC(=O)c1ccc(F)cc1)c1ccccc1", "inhibition": "-5.56%"}, {"smiles": "COC(=O)CCCCCN1C(=O)NC(c2ccc(-c3ccccc3)cc2)C(C(=O)OCc2ccccc2)=C1C", "note": "(stereo not drawn)", "inhibition": "6.48%"}, {"smiles": "O=C(CCS(=O)(=O)c1ccccc1)NC1CCCC1", "inhibition": "-0.76%"}, {"smiles": "Cc1ccc(OCC(=O)Nc2ccccc2Sc2ccc(Cl)cc2)c([N+](=O)[O-])n1", "inhibition": "3.45%"}, {"smiles": "O=C(C1=C(O)C(=O)N(c2ncccn2)C1c1cccs1)c1ccco1", "note": "(stereo not drawn)", "inhibition": "117% (active)"}, {"smiles": "Cc1c(NC(=O)C(C)OC(=O)c2c3c(nc4ccccc24)CCC(C)C3)c(=O)n(-c2ccccc2)n1C", "note": "(stereo not drawn)", "inhibition": "-4.73%"}, {"smiles": "COc1ccc(Nc2ccc([N+](=O)[O-])cn2)cn1", "inhibition": "48.7% (active)"}, {"smiles": "Cc1cc(C)c(CN2CCN(C(=O)Cn3ccc(NC(=O)OCc4ccccc4)nc3=O)CC2)c(C)c1", "inhibition": "2.72%"}, {"smiles": "Cc1nc2nc(C)c(NS(=O)(=O)c3ccc(C(C)(C)C)cc3)c(=O)n2[nH]1", "inhibition": "0.66%"}, {"smiles": "Cc1cc(Cl)ccc1NNC(=O)c1snnc1C", "inhibition": "6.52%"}, {"smiles": "Cc1nn(C(=O)c2ccoc2C)c(N)c1-c1ccccc1", "inhibition": "193% (active)"}, {"smiles": "CCOC(=O)C1CCN(C(=O)Nc2ccc(C)c(Cl)c2)CC1", "inhibition": "4.72%"}, {"smiles": "CCN(CC(=O)Nc1ccccc1C(F)(F)F)C(=O)CSCc1c(C)noc1C", "inhibition": "-5.73%"}, {"smiles": "COc1cc(SC)ccc1C(=O)Nc1cc(C)ccn1", "inhibition": "0.12%"}, {"smiles": "COC(=O)c1c(NC(=O)c2ccc(S(=O)(=O)N3CCOCC3)cc2)sc2c1CCN(C(C)C)C2", "inhibition": "-0.44%"}, {"smiles": "O=C1c2ccccc2C(=O)N1c1cccc2ccccc12", "inhibition": "2.1%"}, {"smiles": "CCn1c(=S)sc2c(=O)n(CC(=O)Nc3cccc(Br)c3)c(C)nc21", "inhibition": "-2.89%"}, {"smiles": "C/C(=N\\NC(=O)c1ccoc1C)c1ccccc1O", "inhibition": "4.86%"}, {"smiles": "CCOc1cc(C(=S)N2CCOCC2)ccc1OS(=O)(=O)c1ccc(Br)cc1", "inhibition": "2.62%"}, {"smiles": "Cc1cc(C)c[n+](-c2nc3ccccc3nc2[N-]S(=O)(=O)c2cccs2)c1", "inhibition": "3.38%"}, {"smiles": "CCC(CC)c1nnc(NC(=O)/C=C/c2ccco2)s1", "inhibition": "-2.29%"}, {"smiles": "CC(C)(CNC(=O)Cc1ccc(Cl)cc1Cl)N1CCOCC1", "inhibition": "4.7%"}, {"smiles": "O=[N+]([O-])c1cc([N+](=O)[O-])c(Oc2cc(F)cc(F)c2F)cc1NN1CCCCC1", "inhibition": "-1.7%"}, {"smiles": "O=C(COC(=O)c1ccccc1C(=O)N1CCN(c2ccccc2)CC1)NCc1ccccc1", "inhibition": "51.8% (active)"}, {"smiles": "CC(OC(=O)c1ccc2noc(-c3ccccc3)c2c1)C(N)=O", "note": "(stereo not drawn)", "inhibition": "-8.19%"}, {"smiles": "CNC(=O)N1c2ccccc2C=Cc2ccccc21", "inhibition": "-1.86%"}, {"smiles": "Cc1c(C)c(C)c2[nH]c(=S)[nH]c2c1C", "inhibition": "-26%"}, {"smiles": "Cc1cccn2c(=O)c3cc(C#N)c(=NC(=O)c4cccnc4)n(CC4CCCO4)c3nc12", "note": "(stereo not drawn)", "inhibition": "44.1% (active)"}, {"smiles": "CN(C(=O)COC(=O)c1nc(Cl)ccc1Cl)C1CCS(=O)(=O)C1", "note": "(stereo not drawn)", "inhibition": "-0.55%"}, {"smiles": "Cc1nn(-c2ccc([N+](=O)[O-])cc2)c(N)c1-c1ccccc1", "inhibition": "-34.6%"}, {"smiles": "CC(C)OC(=O)CN1C(=O)C(=O)c2ccccc21", "inhibition": "3.82%"}, {"smiles": "Cc1ccc(C(O)P(=O)(OC(C)C)c2ccc(N(C)C)cc2)cc1", "note": "(stereo not drawn)", "inhibition": "-0.54%"}]}]}
